Laboratory results published in PubChem BioAssay AID1117319 (Southern Research Institute, 2015).
About 1,500 (0.58%) of roughly 260,000 compounds were called active. Inconclusive results (about 5%) are left out.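 How the source made its calls: active means inhibition above a set limit at one or more doses, reproduced on every date tested; inconclusive means results disagree between test dates, or hit never tested in dose response; inactive means the rest.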 These entries were drawn from the full list. Measured potencies and affinities stand elsewhere.

What follows are molecules tested against Virion infectivity factor (Human immunodeficiency virus type 1 group M subtype B (isolate BH10)) + Virion infectivity factor (Human immunodeficiency virus type 1 group M subtype B (isolate BRU/LAI)) + Virion infectivity factor (Human immunodeficiency virus type 1 group M subtype B (isolate PCV12)) + Virion infectivity factor (Human immunodeficiency virus type 1 group M subtype B (isolate HXB2)) + DNA dC->dU-editing enzyme APOBEC-3G (Homo sapiens) (UniProt P69720+P69721+P69722+P69723+Q9HC16) (assay: HIV-1 Vif–A3G interaction blockers – biochemical, TR-FRET, GST-Vif 1-94, biotin-A3G peptide, dose response retest, primary screen (AID 1117319;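 further: Vif residues 1-94 fused to GST binding biotinylated APOBEC3G peptide 110-148; 0% = full assay without inhibitor and 100% = GST in place of GST-Vif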)). Details: TR-FRET GST-Vif / biotin-A3G peptide binding; stronger effect = higher value.
With O=C1C(=O)c2c(ccc3ccccc23)-c2ccccc21 the inhibition was -6.35% (inactive). With Oc1ccc2ccccc2c1Br the inhibition was 0.97% (inactive). In the case of CCCCCCCCC#Cc1nc(C)ccc1OC, the inhibition is reported as -3.1% (inactive). For CCOC(=O)N1C2=NC(C(=O)OC)=C(C(=O)OC)[C@@H]3Nc4ccccc4[C@]23C[C@H]1C(=O)OC, the inhibition was 4.32% (inactive). C[C@H]1CN([C@@H](C)CO)C(=O)CCCn2nncc2CO[C@@H]1CN(C)C(=O)NC1CCCCC1 was tested, and the inhibition was 1.5% (inactive). For O=C(O)c1ccccc1C(=O)Nc1ccc(-n2nccc2C(F)(F)F)cc1, the inhibition was -1.72% (inactive). In the case of O=C(CNc1ccc(F)cc1)N/N=C1\CCCc2ccccc21, the inhibition is reported as -0.54% (inactive). For COC(=O)CSc1nc(N)nc(C)c1Cl, the inhibition was -8.89% (inactive). CC1=C(C(=O)N2CCOCC2)C(c2ccc(O)cc2)NC(=S)N1 (stereo not given) was tested, and the inhibition was 17.4% (inactive). In the case of c1ccc2c3c(cc(N4CCOCC4)c2c1)OC1(N2CCOCC2)CCCCC1O3 (stereo not given), the inhibition is reported as -2.4% (inactive). For COc1cc(OC)cc(C(=O)N[C@H](C(=O)Nc2cc(C)cc(C)c2)C(C)C)c1, the inhibition was -1.59% (inactive). For COc1ccc(OC)c2[nH]c(=O)c(CCNC(=O)C(=O)c3c(C)[nH]c4ccccc34)cc12, the inhibition was 2.37% (inactive). With CC[n+]1cccc(-c2nc3ccccc3s2)c1 the inhibition was 5.45% (inactive). With CCOC(=O)CSc1nnc(CNC(=O)Cc2ccccc2)n1-c1ccccc1OC the inhibition was -6.46% (inactive). With COC(=O)CSc1nnc(CNC(=O)c2cccc(C)c2)n1-c1ccccc1OC the inhibition was 6.5% (inactive). In the case of Cc1ccc(CNC(=O)C2CC2c2ccccc2)cc1 (stereo not given), the inhibition is reported as -6.49% (inactive). CN(CC(=O)Nc1c(Cl)cccc1Cl)C(=O)Cc1ccsc1 was tested, and the inhibition was -2.32% (inactive). For Cc1cc(NC(=O)C2CC(c3ccc(F)cc3)=NO2)no1 (stereo not given), the inhibition was 0.56% (inactive). CCc1cc2cccc(C)c2nc1SCC(=O)Nc1nonc1C was tested, and the inhibition was 32.8% (inactive). COc1ccccc1CN(Cc1ccco1)S(=O)(=O)c1ccc(-n2cnnn2)c(OC)c1 was tested, and the inhibition was 0.86% (inactive). With COc1cc(S(=O)(=O)N(Cc2ccccn2)Cc2ccco2)ccc1-n1cnnn1 the inhibition was -2.53% (inactive). With CN[C@H]1C[C@H]2c3[nH]c4ccccc4c3CCN2C(=O)[C@H]1[C@H](C)O the inhibition was -5.11% (inactive). In the case of N#Cc1cc(N2CCCCC2)c([N+](=O)[O-])cc1C#N, the inhibition is reported as -2.18% (inactive). O=[N+]([O-])c1cc(F)c(N2CCCCC2)cc1N1CCOCC1 was tested, and the inhibition was 8.86% (inactive). For CCN(c1ccccc1)S(=O)(=O)c1ccc(Oc2ccccc2)c(N)c1, the inhibition was 2.08% (inactive). In the case of COc1ccc(C2=NOC(C(=O)NCc3cccs3)C2)cc1 (stereo not given), the inhibition is reported as -3.82% (inactive). With COc1cccc(C2=NOC(C(=O)NCc3cccs3)C2)c1 (stereo not given) the inhibition was -3.08% (inactive). In the case of COc1cc(-n2c(C)nc3ncn(-c4ccccc4)c3c2=O)cc(OC)c1OC, the inhibition is reported as 2.62% (inactive). With CC(=O)Nc1ccc(OCC(O)Cn2cccn2)cc1 (stereo not given) the inhibition was -6.52% (inactive). CCCN(CC(=O)Nc1ccccc1C)C(=O)C1CCN(C(=O)Nc2ccccc2)CC1 was tested, and the inhibition was -0.04% (inactive). O=C(Oc1ccccc1)c1cccc(N2C(=O)CCC2=O)c1 was tested, and the inhibition was -0.79% (inactive). For N#Cc1c(Nc2cccc(F)c2)sc2c(O)cc(=O)[nH]c12, the inhibition was -5.54% (inactive). With O=C(CCc1ccc(S(=O)(=O)NCCc2ccccc2)cc1)NCc1ccc2c(c1)OCO2 the inhibition was -2.37% (inactive). For CS(=O)(=O)N(CCc1ccccc1)CC(=O)Nc1ccc2c(c1)OCO2, the inhibition was 13.8% (inactive). For CCCNS(=O)(=O)c1ccc(CCC(=O)Nc2ccc3c(c2)OCO3)cc1, the inhibition was 2.82% (inactive). In the case of CS(=O)(=O)N(CC(=O)Nc1ccc2c(c1)OCCO2)Cc1ccccc1, the inhibition is reported as 24.5% (inactive). For CC1(C)Cc2c(sc3nc(SCC(=O)N4CCOCC4)nc(N)c23)CO1, the inhibition was 3.98% (inactive). With CSc1nc(C)cc(OCC(=O)n2nc(C)cc2C)n1 the inhibition was 1.86% (inactive). CC(=O)Nc1sc2c(c1C(c1ccccc1)N1CCOCC1)CCCC2 (stereo not given) was tested, and the inhibition was 5.78% (inactive). In the case of CCOC(=O)c1ccc(NC(=O)C(=O)NCc2ccncc2)cc1, the inhibition is reported as 27% (inactive). In the case of CC(=O)OCCNc1cc(N2CCN(C)CC2)c2noc3c2c1C(=O)c1ccccc1-3, the inhibition is reported as 3.2% (inactive). O=[N+]([O-])c1c(NCCO)cc(N2CCC3(CC2)OCCO3)c2nonc12 was tested, and the inhibition was -8.02% (inactive). CCOC(=O)c1coc(C(=O)OCC)c1C(=O)OCC was tested, and the inhibition was -10.9% (inactive). For COc1ccc(-c2csc(NC3=NCCCCC3)n2)cc1, the inhibition was -3.94% (inactive). In the case of O=C1NC(=S)N/C1=C/c1cc([N+](=O)[O-])ccc1O, the inhibition is reported as 0.15% (inactive). For O=C1NC(=S)N/C1=C\c1cccc([N+](=O)[O-])c1, the inhibition was 0.47% (inactive). O=C(/C=C\Nc1ccc2c(c1)OCO2)c1ccccn1 was tested, and the inhibition was -6.96% (inactive). For O=C(/C=C\Nc1ccccn1)c1ccccc1, the inhibition was 1.92% (inactive). In the case of O=C(NCc1cccnc1)c1cc2nc(-c3cccs3)cc(C(F)(F)Cl)n2n1, the inhibition is reported as -9.65% (inactive). With Cn1c(CNc2ccccc2O)nc2ccccc21 the inhibition was 17.5% (inactive). In the case of CCCn1c(CNc2ccc(Br)cc2)nc2ccccc21, the inhibition is reported as -3.54% (inactive). With COc1ccc(NCc2nc3ccccc3n2CCOc2ccc(C)cc2)cc1 the inhibition was 8.44% (inactive). In the case of CCOc1ccc(NCc2nc3ccccc3n2CCOc2ccccc2)cc1, the inhibition is reported as 11.4% (inactive). In the case of CCOC(=O)n1c(=O)oc2cc(S(=O)(=O)N3CCOCC3)ccc21, the inhibition is reported as 9.96% (inactive). With COc1ccc(Cc2nnc(SCC(=O)NCc3ccco3)o2)cc1 the inhibition was 3.47% (inactive). COc1cc(-c2nnc(-c3cccs3)o2)cc(OC)c1OC was tested, and the inhibition was 2.65% (inactive). With COc1ccc(-c2nnc(-c3cccs3)o2)cc1OC the inhibition was 25.2% (inactive). Cc1ccc(C(=O)N[C@H](C(=O)OCC(=O)c2ccc[nH]2)C(C)C)cc1 was tested, and the inhibition was -7.75% (inactive). In the case of O=C1NC(=S)NC1=Cc1ccccc1O, the inhibition is reported as -3.79% (inactive). In the case of O=C1C(=Cc2ccco2)C(=O)c2ccccc21, the inhibition is reported as -3.58% (inactive). With Cc1ccc2c(c1)/C(=C/c1ccco1)C(=O)N2 the inhibition was 6.3% (inactive). O=C1NC(=S)NC1=Cc1ccc(O)cc1 was tested, and the inhibition was 4.35% (inactive). Cc1ccc(/C(O)=C2/C(=O)C(=O)N(c3ccccn3)C2c2cccc([N+](=O)[O-])c2)cc1 (stereo not given) was tested, and the inhibition was 1.22% (inactive). With O=C(Nn1cnnc1)c1ccc(Cl)c([N+](=O)[O-])c1 the inhibition was -7.17% (inactive). With CCN(CC)C(=O)[C@H]1C[C@H](CC(=O)NCc2ccco2)C(=O)N2CCc3c([nH]c4cc(-c5ccco5)ccc34)[C@]12C the inhibition was -1.87% (inactive). In the case of O=C(O)CCCNC(=O)c1cncc(Br)c1, the inhibition is reported as -4.15% (inactive). With COc1cc(-c2nnc3n2CCCCC3)cc(OC)c1OC the inhibition was -1.21% (inactive). With Cc1ccc(NC(=O)C(NC2CCCC2)c2ccccc2)cc1Cl (stereo not given) the inhibition was 21.3% (inactive). For O=C1NN(c2ccccc2)C(=O)/C1=C/c1ccc(Sc2ccc(Cl)cc2)o1, the inhibition was -5.35% (inactive). In the case of N#C/C(=C\c1ccc(Sc2nc3ccccc3[nH]2)o1)c1ccccc1, the inhibition is reported as 4.57% (inactive). C=CCN1C(=O)S/C(=C/c2ccc(Sc3nc4ccccc4[nH]3)o2)C1=O was tested, and the inhibition was -2.89% (inactive). For N#C/C(=C/c1ccc(Sc2nc3ccccc3[nH]2)o1)c1cccc(F)c1, the inhibition was 25.4% (inactive). In the case of CC(C)N=C1NN=C(c2cccs2)C(CC(=O)O)S1 (stereo not given), the inhibition is reported as 1.51% (inactive). With CCOc1ncccc1C(=O)OCC(=O)Nc1c(C)cc(C)cc1C the inhibition was 2.59% (inactive). For Nc1c(C(=O)Nc2ccccc2)sc2nc3c(c(-c4ccco4)c12)CCC3, the inhibition was 13.2% (inactive). In the case of Nc1c(C(=O)Nc2ccccc2)sc2nc3c(c(-c4ccco4)c12)CCCC3, the inhibition is reported as -0.46% (inactive). COc1cc(/C=C2/CC/C(=C/c3ccc(O)c(OC)c3)C2=O)ccc1O was tested, and the inhibition was 32.3% (inactive). With COc1cc(/C=C2\CCC/C(=C\c3ccc(O)c(OC)c3)C2=O)ccc1O the inhibition was 3.35% (inactive). For COc1ccc(/C=C2\CC/C(=C\c3ccc(OC)c(OC)c3)C2=O)cc1OC, the inhibition was -3.91% (inactive). For COc1cc(/C=C2\CC/C(=C\c3cc(OC)c(OC)c(OC)c3)C2=O)cc(OC)c1OC, the inhibition was 2.04% (inactive). In the case of Cc1cc(C)cc(OCc2ccc(C(=O)O)o2)c1, the inhibition is reported as 9.08% (inactive). With FC(F)(F)c1ccc(N=Cc2sc(N3CCOCC3)nc2-c2ccccc2)cc1 the inhibition was 12.3% (inactive). In the case of COc1ccc(NC(=O)CN(C)C(=O)c2sc3ccccc3c2Cl)cc1, the inhibition is reported as 1.23% (inactive). CS(=O)(=O)N(Cc1ccccc1)c1ccc(C(=O)NCc2ccccc2)cc1 was tested, and the inhibition was 25% (inactive). C/C(=N\Nc1ccc(S(N)(=O)=O)cc1[N+](=O)[O-])c1ccco1 was tested, and the inhibition was -3.09% (inactive). In the case of O=C1OC(c2ccc(Cl)cc2)=C/C1=C/c1cccnc1, the inhibition is reported as 1.36% (inactive). In the case of COC(=O)C1=C(C)NC(C)=C(C(=O)OC)C1c1ccc(NC(C)=O)cc1, the inhibition is reported as -1.45% (inactive). With Cc1ccc(NC(=O)c2ccc(Cl)nc2)cc1 the inhibition was 16.1% (inactive). For O=C(Nc1ccc(Cl)c(Cl)c1)c1ccc(Cl)c(Cl)c1, the inhibition was 22.2% (inactive). Cc1ccnc(NC(=O)c2cccc(S(=O)(=O)NCc3ccccc3)c2)c1 was tested, and the inhibition was -2.28% (inactive). With COc1cccc(-n2nnc3c(=O)n(Cc4ccc(Br)cc4)cnc32)c1 the inhibition was -0.95% (inactive). O=C(OCC(=O)c1cccs1)c1ccc(NC(=O)c2ccco2)cc1 was tested, and the inhibition was 13.8% (inactive). For CC1(NC(=O)CC[N+](C)(C)CCO)CS(=O)(=O)CC1S(=O)(=O)[O-] (stereo not given), the inhibition was 11.7% (inactive). With CCCC[N+](C)(C)CCC(=O)NC(C)(C)CS(=O)(=O)[O-] the inhibition was 17.8% (inactive). In the case of CC(=O)Nc1ccc(/C(C)=N/NS(=O)(=O)c2ccccc2)cc1, the inhibition is reported as -13.2% (inactive).
